Data: PubChem BioAssay AID485313 (National Center for Advancing Translational Sciences (NCATS), 2010)
Out of some 320,000 compounds screened, about 7,600 (2.4%) were called active. Inconclusive results (about 3%) are left out. Only a selection was taken, and actives are over-represented in it overall. Unmarked numbers belong to inactive results. The call rests on the fitted dose curve; in most records, active means well fitted activation curve with a large enough effect; inconclusive means small, poorly fitted or top-dose-only effect; inactive means no such curve, though single readings can be large or run the other way.

Test: qHTS Assay for NPC1 Promoter Activators; further: nearly all actives have a fitted effect of over 60% in size; on activation: % of control where 0% means no effect
Settings: Huh7 NPC1 promoter luciferase reporter, 24 h; series mostly up to 9.22 µM; activation: at the top concentration
Text: NIH Chemical Genomics Center [NCGC] NIH Molecular Libraries Probe Production centers Network [MLPCN] MLPCN Grant: MH089375-01A1 Assay Submitter (PI): Yiannis A. Ioannou NCGC Assay Overview: Niemann Pick Type C (NPC) is a rare neurodegenerative lipidosis that is characterized by lipid storage in the endosomal/lysosomal system. Treatment modalities for this devastating disease are currently non-existent due to the severe obstacles associated with accessing the central nervous system with proteins or genes. The majority of mutations causing NPC disease are missense mutations that are distributed throughout the length of the NPC1 protein, with the most prevalent being the I1061T allele. Although NPC1 mutant proteins may be functional, they are typically trapped in the ER due to misfolding. […] We have developed and optimized a cell based luciferase reporter assay in 1536 well format for the identification of up-regulators of the mutant NPC1 promoter.
The NPC1 promoter is cloned in front of the luciferase reporter gene, therefore NPC promoter activation results in luciferase expression. Frozen stock of the NPC1 promoter transfected Huh7 cells were obtained from the laboratory of Dr. Yiannis Ioannou (The Mount Sinai School of Medicine, New York, NY). Cells were propagated and maintained at NCGC in medium containing RPMI-1640 supplemented with 10% FBS, 2mM L-glutamine, and 50ug/ml penicillin/streptomycin. Cells were harvested in and plated for assays in OP-MEM I reduced-serum medium supplemented with 10% FBS. The Amplite luciferase reporter gene assay kit was purchased from ABD Bioquest and prepared/stored according to manufacturers recommendations. qHTS Assay Setup: 1.#Dispensed 5ul of Huh7 cells stably expressing NPC1-luciferase at a density of 1500 cells per well 1536-well plates. 2.#Incubate cells at 37C, 5% CO2, and 95% humidity for 2 hours. 3.#Transferred 23nl per well of compound in DMSO solution. 4.#Incubated at 37C, 5% CO2, and 95% humidity for 24 hours. 5.#Dispensed 3ul per well of Amplite reagent(ABD Bioquest) per well. 6.#Incubate at ambient for 10 minutes. 7.#Read using the luminescence protocol on the ViewLux plate reader (Perkin Elmer).
Potency means the concentration at half of the fitted maximal effect.

Structure (SMILES) | activation | Potency
COc1ccc(NC(=O)CN(C)C(=O)c2cc(C3CC3)nn2-c2ccccc2)cc1 | -2.75% | –
Cc1ccccc1NC(=O)Cc1nc(COC(=O)c2cccnc2Cl)cs1 | -1.43% | –
C/C(=N\NC(=O)c1ccc(NS(=O)(=O)c2cccs2)cc1)c1ccc2ccccc2c1 | -5.94% | –
CN1C(=O)/C(=C/C=C2\SCCN2C)OC1=S | – | 3980 nM (active)
CCOC(=O)c1sc(NC(=O)COc2ncnc3ccccc23)c(C(=O)OCC)c1C | 0.322% | –
O=C(Nc1ccccc1N1CCOCC1)c1csc2c1CCCC2 | 3.7% | –
CCOC(=O)c1ccc(N/C(=N/S(=O)(=O)c2ccccc2)c2ccccc2)cc1 | -1.97% | –
O=C(CSc1nnc(COc2ccc(Cl)cc2)n1Cc1ccco1)N1CCNC1=O | -9.88% | –
COc1ccccc1CNC(=O)COC(=O)CNS(=O)(=O)c1ccc(NC(C)=O)cc1 | -1.15% | –
COC(=O)c1ccc(NCC(=O)N2CCCCCC2)cc1 | 27.8% | –
CCCc1cc(C(=O)Nc2ccc(Cl)cn2)cs1 | – | 501 nM (active)
Cc1cc(C(=O)COc2ccc(Br)cc2F)c(C)n1C1CC1 | 15.3% | –
CC(C)(Oc1ccc(Cl)cc1)C(=O)OCC(=O)NCCc1ccc(S(N)(=O)=O)cc1 | -3.7% | –
COc1ccccc1NC(=O)CSc1nnc(CNC(=O)c2ccccc2F)o1 | 0.97% | –
COc1ccc(CNC(=O)c2ccc(Br)s2)cc1OC | 1.64% | –
CCOC(=O)C1CCCN(S(=O)(=O)c2ccc3c(c2)C(C)(C)C(=O)N3C)C1 (configuration not stated) | -2.74% | –
CCCCOC(=O)Nc1nnc(CC(=O)NCc2ccccc2)s1 | -2.1% | –
COc1ccc(-n2c(-c3ccc(OC)c(OC)c3)n[nH]c2=S)cc1 | -0.837% | –
Cc1ccc(-c2csc(NC3OC(=O)c4ccccc43)n2)cc1 (configuration not stated) | -12.3% | –
CC(=O)c1ccc(N2CCN(CC(O)c3ccccc3)CC2)cc1 (configuration not stated) | -7.6% | –
CC(C(=O)N1CCc2ccccc21)N(C)CC(=O)Nc1ccc(F)cc1 (configuration not stated) | -2.91% | –
N#Cc1ccccc1S(=O)(=O)N1CCN(Cc2c(O)ccc3ccccc23)CC1 | -0.384% | –
Cc1c(C=O)n(C)n(-c2ccccc2)c1=O | -2.37% | –
COc1ccc(C(=O)Nc2nc(-c3ccc(S(=O)(=O)N4CCOCC4)cc3)cs2)cc1 | -2.62% | –
CCOC(=O)[C@@H]1[C@H]2COc3ccc(Br)cc3[C@H]2N2C(=O)N(c3ccc(Cl)cc3)C(=O)[C@@]12C | -2.71% | –
CC(NC(=O)Nc1ccc2c(c1)OCO2)c1ccncc1 (configuration not stated) | 0.67% | –

Structure (SMILES) | activation | Potency
CC(NC(=O)c1cccc(S(=O)(=O)N2CCc3ccccc3C2)c1)c1ccco1 (configuration not stated) | -1.49% | –
O=C(/C=C/c1cccc([N+](=O)[O-])c1)OCC(=O)N1CCOCC1 | -3.3% | –
O=C(COC(=O)CNC(=O)c1ccccc1F)NCC(F)(F)F | -10.8% | –
N#C/C(=C(/O)COC(=O)COc1ccc(Cl)cc1)c1nc2ccccc2[nH]1 | -1.83% | –
COc1ccc(C(=O)Cc2cnn(-c3ccccc3)c2)c(O)c1 | – | 2510 nM (active)
CCN(c1ccccc1)S(=O)(=O)c1cc(C(=O)NCc2ccccn2)ccc1C | -1.04% | –
COCCNC(=O)c1ccc2nc(Cc3ccc(OC)c(OC)c3)oc2c1 | -30.7% | –
O=C(Nc1nc2ccccc2s1)c1ccc2c(c1)OCO2 | – | 562 nM (active)
Cn1c(CCN2CCCCCC2)nc2cc(NC(=O)Nc3ccccc3)ccc21 | – | 4470 nM (active)
O=C(COC(=O)c1ccccc1Br)Nc1nnc(-c2ccccc2)o1 | -2.45% | –
CCc1ccc(N(CC(=O)NCc2cccnc2)S(=O)(=O)c2ccccc2)cc1 | – | 2820 nM (active)
CC(C)(C)NC(=O)CSC(=Nc1ccccc1F)NC#N | – | 3980 nM (active)
CCC1(C)CC(=O)NC1=O (configuration not stated) | 0.774% [at 46.1 µM] | –
N#Cc1ccc(CSc2nnc3ccccn23)cc1 | 0.241% | –
CCOC(=O)[C@H]1[C@H]2COc3ccc(C)cc3[C@@H]2N2C(=O)CN(Cc3ccc(F)cc3)C(=O)[C@@]12C | -1.2% | –
Cc1ccc(-n2ncc3c(Nc4cccc(C(=O)O)c4)ncnc32)cc1 | – | 794 nM (active)
CCCCn1c(N)c(N(CC(C)C)C(=O)c2cnc(C)cn2)c(=O)[nH]c1=O | -5.43% | –
Cc1ccnc(NC(=O)c2ccc(NC(=O)c3ccco3)cc2)c1 | – | 3980 nM (active)
CC(C)Nc1ccc(-n2nc3ccccc3[n+]2[O-])cc1 | – | 355 nM (active)
Cc1c(C(C)CCCO)oc(=O)c2c1Oc1c(C)c(C(C)C[C@@H](C)O)oc(=O)c1C2 (some centres not stated) | 1.57% | –
CCNC(=O)c1cccc(NC(=O)C2CC(=O)N(CCc3ccccc3)C2)c1 (configuration not stated) | -5.85% | –
O=C(c1cc2ccccc2o1)N1CCN(S(=O)(=O)c2ccc(Cl)s2)CC1 | 9.97% | –
COc1ccc2nc(NC(=O)NC3CCCCC3)sc2c1 | – | 3160 nM (active)
O=C(Nc1nc2cc3c(cc2s1)OCCO3)c1cccc(S(=O)(=O)N2CCOCC2)c1 | 14.3% | –
Cc1cc(C)c(CN2CCN(C(=O)Cn3ccc(NC(=O)OCc4ccccc4)nc3=O)CC2)c(C)c1 | -15% | –
O=C(CN(C(=O)c1csnn1)c1ccc(Br)cc1)NC1CCCC1 | 1.31% | –
